For eight compounds, growth inhibition results are on record in PubChem BioAssay (NCI).

Molecules are shown by their SMILES. About 79,000 compounds went through this panel and 15% of them were active in at least one assay; those are over-represented in the sample as a whole. A number with no mark means an inactive call. Activity calls are given as the source filed them. No stated cut-off is given here; in the data, active means growth inhibition above about 70%; inactive means the rest.

This assay can be described thus: NCI Yeast Anticancer Drug Screen. Data for the rad14 strain (AID 159).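 Further: 0% = growth of vehicle-treated control cultures.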 Particulars: S. cerevisiae rad14 strain growth inhibition, hits give high values. The method, then: Growth inhibition of yeast strains with defined genetic alterations is measured as a screen for potential anti-cancer activity. Selected strains with alterations in DNA damage repair or cell cycle control were exposed to compounds and growth inhibition was measured relative to vehicle treated controls. The strain used in this assay is rad14

Turning to `CC1=CCCC2C1(C)CCC(C)C2(C)Cc1cc(O)ccc1O` (stereo not given), the growth inhibition runs as follows: (at 1.2 µM) 15%; (at 3.7 µM) 15%; (at 11.0 µM) 35%; (at 33.0 µM) 98% (active); (at 100.0 µM) 94% (active).

Turning to `CCC(NC(C)c1ccccc1)C(=O)c1ccc(OCc2ccccc2)c(OCc2ccccc2)c1` (stereo not given), the growth inhibition (at 1.2 µM) is -1%; the growth inhibition (at 3.7 µM) was 3%; the growth inhibition (at 11.0 µM) is 3%; the growth inhibition (at 33.0 µM) is 3%; the growth inhibition (at 100.0 µM) is -12%.

Turning to `CC1=CC2C(C(C)C)CC1C1C(=O)OC(=O)C21` (stereo not given), the growth inhibition by setting is: (at 1.2 µM) -2%; (at 3.7 µM) 4%; (at 11.0 µM) 13%; (at 33.0 µM) 24%; (at 100.0 µM) 78% (active).

`CC(=O)c1cc2c(Cl)cc(Cl)cc2oc1=O`: the growth inhibition runs as follows: (at 1.2 µM) -19%; (at 3.7 µM) -21%; (at 11.0 µM) -13%; (at 33.0 µM) -6%; (at 100.0 µM) 14%.

With `O=C(CCc1ccccc1)ON1C(=S)C(c2ccccc2)(c2ccccc2)N=C1Sc1ccccc1`, the growth inhibition was 20% (at 1.2 µM); 20% (at 3.7 µM); 27% (at 11.0 µM); 21% (at 33.0 µM); 36% (at 100.0 µM).

`O=C(O)c1ccccc1.[Ag]`: the growth inhibition (at 1.2 µM) is 91% (active); the growth inhibition (at 3.7 µM) was 101% (active); the growth inhibition (at 11.0 µM) is 99% (active); the growth inhibition (at 33.0 µM) is 99% (active); the growth inhibition (at 100.0 µM) is 99% (active).

For the compound `C/C(=N\NC(=S)NNC(=S)N(C)c1ccccc1)c1ccccn1`, the growth inhibition reads like this: (at 1.2 µM) -6%; (at 3.7 µM) 71% (active); (at 11.0 µM) 97% (active); (at 33.0 µM) 98% (active); (at 100.0 µM) 79% (active).

`N#CC(=S)Nc1cccc(Cl)c1`: the growth inhibition was 2% (at 1.2 µM); -6% (at 3.7 µM); 9% (at 11.0 µM); 35% (at 33.0 µM); 79% (active) (at 100.0 µM).
